# Assay results published in PubChem BioAssay AID1053143 (Broad Institute, 2014).
# Among all 3,400 compounds or so, about 120 (3.5%) were called active. Only a sample is shown. Potency and affinity values are given separately. Values without a mark were called inactive. The rule behind the calls is not given here.
# Experiment: HepG2 cell cytotoxicity, dose response, cytotoxicity control, ATP luminescence, cherry-pick, activator set 2 (AID 1053143)
# Details: HepG2 viability, CellTiter-Glo ATP luminescence, 72 h; series mostly up to 26 µM; activity change, negative = cytotoxicity: at the top concentration
row,Compound,"activity change, negative = cytotoxicity"
1,CS(=O)(=O)N1CCN(c2ccc(NC(=O)c3ccc(Br)o3)cc2)CC1,-4.07%
2,CN1CCN(c2ccc(-c3ccnn3C(=O)Nc3ccccc3)cc2)CC1,-18.8%
3,Cc1ccccc1Nc1nn2c(=O)c3ccccc3nc2s1,-18.2%
4,COc1c(C(=O)NNC(=O)c2ccccc2)csc1Br,3.9%
5,Oc1c(/C=N/c2ccccn2)sc2ccccc12,-10.5%
6,CC(/C=N/Nc1nc2ccccc2[nH]1)=C\c1ccccc1,-7.42%
7,Cc1ccc(/C=C/C(=O)c2nc3ccccc3[nH]2)cc1,-0.116%
8,CC(C)C(OC(=O)C1=Cc2ccccc2OC1)C(=O)NCC1CCCO1 (centres undefined),-10.3%
9,Nc1ccc(-c2nc3ccccc3s2)cn1,-7.55%
10,Cc1ccc2nc(-c3ccc(NS(=O)(=O)c4ccc(F)cc4)cc3)sc2c1,-13.2%
11,COc1ccc(OCc2cc(C(=O)N3CCOCC3)no2)c(Cl)c1,-6.33%
12,O=c1cccc2n1Cc1cc3ccccc3nc1-2,-2.27% [at 12 µM]
13,COc1ccc(C(=O)COC(=O)c2sccc2C)cc1OC,-0.285%
14,O=C(Nc1ccc(NC(=O)C2CC2)cn1)c1ccccc1Cl,-12.3%
15,O=C(Nc1ccc(C(=O)c2ccccc2)cc1)c1ccccc1,-10%
16,Nc1ccccc1N=Nc1ccccc1N,-6.69%
17,CC(C)(C)OC(=O)N/N=C\C=C\c1ccc2c(c1)OCO2,2.12%
18,CCc1ccc(NC(=O)C(=O)c2ccccc2NC(C)=O)cc1,-1.17%
19,COc1ccc(NC(=O)N2CCCc3ccccc32)cc1,-6.43%
20,O=C(Nc1ccc2c(c1)OCO2)N1CCCc2ccccc21,1.95%
21,O=C(Nc1ccc(NC(=O)C2CCCCC2)nc1)c1cccs1,31.7%
22,COc1ccc(NC(=O)/C(=C\c2ccc3c(c2)OCO3)NC(C)=O)cc1,-15.9%
23,COc1ccc2c(c1)CCC1C2=NN(/C(C)=C\C(C)=O)C1c1ccc(F)cc1 (centres undefined),-1.99%
24,CCN(CC)c1cc(C)c(C#N)c2nc3ccccc3n12,-21.3%
25,c1ccc(-c2ccc3ccccc3n2)cc1,-17.4%

row,Compound,"activity change, negative = cytotoxicity"
1,O=C(c1cccs1)N1CCN=C1SCc1ccc(F)cc1,11.9% [at 12 µM]
2,COc1ccc(-c2cn(Cc3ccc(C(=O)c4ccccc4)cc3)nn2)cc1,-18%
3,O=C(N/N=C/c1ccc(Br)cc1)c1ccc(Br)o1,12.5%
4,CCc1ccc2cc3c(cc2n1)C(=O)c1ccccc1-3,-15.3%
5,O=C(Nc1ccc(F)c(Cl)c1)c1ccccc1,-28.6%
6,COc1ccc(NC(=O)Nc2ccc(F)c(Cl)c2)cc1,-6.84%
7,COc1ccccc1NC(=O)CCC(=O)Nc1nnc(C2CCCCC2)s1,-8.45%
8,O=C1c2ccccc2C(=O)C1c1ccnc2ccccc12,11.3%
9,COc1cccc(C=Cc2nccc3ccccc23)c1OC,-24%
10,C=CCSc1nc2c(cnn2-c2ccccc2)c(=O)n1N,-8.22%
11,Cc1ccc(OCC(=O)Nc2ccccc2[N+](=O)[O-])c(Br)c1,13.1%
12,O=c1c2ccccc2oc2cc(-c3ccc4cc[nH]c4c3)ccc12,-6.73%
13,O=c1c2ccccc2oc2cc(NCCCN3CCOCC3)ccc12,-6.64%
14,Nc1ccccc1-c1nc2ccccc2s1,-14.9%
15,Cc1ccccc1Nc1nc(N)nc(-c2oc3ccccc3c2C)n1,-2.45%
16,Cc1ccc(C)c(Nc2nc(N)c3ccccc3n2)c1,-25.3%
17,Cc1ccc(-c2nc(Nc3ccccc3)n[nH]2)cc1,-0.325%
18,Nc1ccccc1-c1nc2ccccc2[nH]1,-14.4%
19,Nc1nc(CSc2ccccn2)nc(Nc2ccccc2)n1,-20%
20,COc1ccc(-c2c3c(nc4sc(C(=O)Nc5ccccc5)c(N)c24)CCC3)cc1,3.45%
21,CN(CC(=O)Nc1cccc(F)c1)C(=O)CCNC(=O)c1ccco1,13.2%
22,CCOC(=O)c1ccc(S(=O)(=O)NCCNCc2ccccc2)cc1,27.4% [at 12 µM]
23,CCOC(=O)C1CCN(C(=O)c2cc3cc(C)ccc3[nH]2)CC1,7.79%
24,COC(=O)c1ccc2[nH]c(C3(O)CCCCC3)c(C)c2c1,-11.6%
25,CC(C)c1ccc(N=C2N=C(N)c3ccccc32)cc1,-8.99%

row,Compound,"activity change, negative = cytotoxicity"
1,Cc1ccc(-c2noc(CSc3ccccc3)n2)cc1,-12.3%
2,COc1ccc(NC(=O)c2ccc3c(c2)N(C)CCS3)cc1,0.622%
3,CCOc1ccc(NC(=O)c2ccc3c(c2)N(C)CCS3)cc1,0.299%
4,Cc1ccc(NC(=O)Nc2cnc3ccccc3c2)cc1,-13.6%
5,c1ccc(-c2nc(-c3ccc(-c4ccon4)s3)no2)cc1,11.5%
6,CCCC(=O)N=C1SC2CS(=O)(=O)CC2N1c1ccc(-c2nc3ccc(C)cc3s2)cc1 (centres undefined),-6.16% [at 6 µM]
7,O=c1c2c3c(sc2nc2n1CCCCC2)CCCC3,7.6% [at 12 µM]
8,O=C(Cc1ccccc1)Nc1ccc(NC(=O)c2ccco2)nc1,4.68%
9,Cc1ccc2cc(NC(=O)c3cccc(F)c3)ccc2n1,-11.1%
10,O=C(Nc1ccc(NC(=O)c2ccco2)nc1)c1cccc(F)c1,3.89%
11,O=C(CCc1ccccc1)Nc1ccc(NC(=O)c2ccco2)nc1,6.73%
12,CC(=O)Nc1ccc2c(c1)C(=Nc1cccc(C)c1)c1ccccc1-2,-8.52%
13,C/C(=N\OC(=O)Nc1ccc(Cl)cc1)c1ncc(C(F)(F)F)cc1N1CCOCC1,-2.73%
14,O=C(CSc1nnc(-c2ccccn2)o1)Nc1ccccc1F,-19.4%
15,O=C(CSc1nnc(-c2cccnc2)o1)Nc1ccccc1F,-15.1%
16,CCOc1nc(N2CCOCC2)nc(C)c1[N+](=O)[O-],-9.28%
17,Cc1ccc(NC(=O)c2ccc(F)cc2F)cc1,-4.22%
18,c1ccc(-c2nnc(-c3ccccn3)nn2)nc1,-17.4%
19,c1ccc(-c2ccc(-c3ccccn3)s2)nc1,-9.96%
20,COC(=O)c1ccc(-c2nc3ccc(C)cc3o2)cc1,-4.62%
21,COc1ccc(-c2nnc(-c3ccc(C)cc3)o2)cc1,-7.01%
22,COc1cccc(-c2nnc(-c3ccc4ccccc4c3)o2)c1,-4.7%
23,Cc1ccc2oc(-c3cccc(NC(=O)c4ccccn4)c3)nc2c1,-21.7% [at 12 µM]
24,COC(=O)CSc1nc2ccccc2c(=O)n1C,12.1%
25,COc1cc(CO)ccc1OCc1ccc(Cl)nc1,-13.2% [at 12 µM]

row,Compound,"activity change, negative = cytotoxicity"
1,Clc1ccccc1OCc1nc(-c2ccccn2)no1,-14.1%
2,Cn1c(SCC(=O)c2ccccc2)nnc1-c1ccco1,0.181%
3,Cc1cc(C(=O)COC(=O)c2cccc(S(=O)(=O)N(C)C)c2)c(C)n1CC1CCCO1 (centres undefined),-5.36%
4,CC(C)Oc1ccc(C(=O)OCC(=O)c2ccc[nH]2)cc1,-11.4%
5,COC(=O)CSC(C(=O)Nc1ccc(C)c(C)c1)c1ccccc1 (centres undefined),-18%
6,CCCc1nc2c3ccccc3ccn2c1Cc1ccccc1,-13.7%
7,COc1ccc2[nH]c3c(=O)n(CCc4ccccc4)cnc3c2c1,-10.2%
8,Nc1ccc(C(=O)OCCc2ccccc2)cc1,-19%
9,O=C(Nc1ccc(Cl)cn1)c1ccccc1F,-11.4%
10,O=C(Nc1ccc(Cl)cn1)c1ccc2nccnc2c1,-14.3%
11,OCC1OC(n2ccc3c(SCc4ccccc4)ncnc32)C(O)C1O (centres undefined),-7.9% [at 6 µM]
12,Cc1cc(N2CCOCC2)nc2cc(O)ccc12,1.65%
13,O=C1c2ccccc2NC(c2ccc(-c3cccs3)o2)N1O (centres undefined),-8.51%
14,c1cnc(SCCCOc2ccc3ccccc3c2)nc1,-7.21%
15,Cc1ccc(NC(=O)CCC(=O)c2cccs2)cc1,0.275%
16,C=CCNc1nc(-c2ccc3c(c2)OCCO3)cs1,-18.3%
17,O=c1oc(CCCO)cc2ccc(/C=C/c3cccc([N+](=O)[O-])c3)cc12,9.18%
18,CN1CCCN(C(=O)c2cc(-c3cccc4ccccc34)nc3ccccc23)CC1,-16.5%
19,COc1ccc(NC(=O)c2cc(-c3ccco3)on2)cc1,2.5%
20,CC(C)c1cc(C(=O)NCCc2ccccc2)no1,-19.3%
21,O=C(Nc1cccnc1Cl)c1cc(-c2ccco2)on1,5.57%
22,O=C(Nc1ccc(F)c(Cl)c1)c1cc(-c2ccco2)on1,15.2%
23,COc1ccc2cc(-c3ccccc3)c(=O)oc2c1,-12.2%
24,Cc1ccc(C)c(OCc2cc(C(=O)N3CC[C@H](O)C3)no2)c1,-11.7%
25,COC(=O)C1=C(N)Oc2c(oc(CO)cc2=O)C1c1ccc(F)cc1 (centres undefined),-12.3%

row,Compound,"activity change, negative = cytotoxicity"
1,Fc1ccc(SCCc2ccccn2)cc1,-10.7%
2,O=C(Nc1cccc(-c2ccc(N3CCOCC3)nn2)c1)c1cccc(Cl)c1,-6.34%
3,CCOC(=O)C1CCN(C(=O)/C=C/c2ccccc2)CC1,-14.5%
4,Cc1ccc(C(=O)Nc2cccc(-c3ccc(N4CCOCC4)nn3)c2)cc1,-19.4% [at 12 µM]
5,CCOC(=O)C1CCN(C(=O)C(CC)c2ccccc2)CC1 (centres undefined),0.165%
6,Fc1ccc(/C=C/c2nnc(-c3cccs3)o2)cc1,-11.6%
7,O=C(C=NNc1ccccc1)c1ccccc1,-23.1%
8,CCC(C)C(=O)Nc1nnc(-c2cccs2)s1 (centres undefined),22.8%
9,O=C(Nc1ccccc1F)c1ccc2c(c1)OCO2,-28%
10,O=C(Nc1cccc([N+](=O)[O-])c1)c1ccc2c(c1)OCCO2,32.1% [at 12 µM]
11,O=C(Nc1ncccc1Cl)c1cc2ccccc2o1,-1.87%
12,O=C(Nc1cccnc1)c1ccc(Oc2ccccc2)cc1,-11.8%
13,NC(=O)c1ccccc1NC(=O)c1ccc2c(c1)OCO2,-17%
14,O=C(Nc1cccnc1Cl)c1cc2ccccc2o1,-5.8%
15,O=C(Nc1ncccc1O)c1ccc2ccccc2c1,-15.9%
16,O=C(Nc1ccc(Cl)cc1Cl)c1ccc2c(c1)OCCO2,0.31%
17,CC(=O)Oc1ccc(Oc2ccc(-c3noc(C)n3)cc2)cc1,-9.53%
18,CSc1nnc(NC(=O)c2ccc(S(=O)(=O)N(C)C)cc2)s1,-1.21%
19,CN(C)c1ccc(-c2nnc(-c3cccs3)o2)cc1,-9.57%
20,CCN(CC)C(=O)C1CCN(Cc2cn(C)nc2-c2ccc(Oc3ccccc3)cc2)CC1,4.7%
21,COc1ccc(-c2[nH]ncc2CNC(C)c2ccccc2Cl)cc1F (centres undefined),-10.5%
22,O=C(O)c1ccccc1-c1ccccc1C(=O)NNc1ccccc1,-11.9%
23,O=C(N/N=C/c1ccc(N2CCOCC2)cc1)c1ccccn1,-21.9%
24,O=C(COC(=O)c1ccc(F)c(S(=O)(=O)N2CCCCC2)c1)NCc1ccc(F)cc1,13.5%
